Reference: PubChem BioAssay (Tox21)
Several values for one entry are separate records, joined by “and”; a condition that tells them apart may be missing. Identical values can stand only once. Records with an inconclusive call do not appear. Some compounds were tested as several samples or in several runs, with calls that do not always agree. Activity calls are given as the source filed them. Unless noted, calls come from the whole dose curve; as a rule, active = well fitted curve in the direction sought with a large enough effect in the repeat runs; inconclusive = weak or mixed curves; inactive = no such curve, though single readings can be large; an effect the other way counts as inactive or inconclusive.

Key:
[1] = qHTS assay to identify small molecule antagonists of the estrogen receptor alpha (ER-alpha) signaling pathway using the BG1 cell line in the presence of 0.1 nM 17-beta-estradiol - cell viability counter screen (AID 1259241); note: nearly all actives have a fitted effect of over 40% in size
Procedure, shortened: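 VM7Luc4E2, 4,000 cells/well, phenol red-free medium + 10% charcoal-stripped FBS; 24 hr plating; cpd + 0.1 nM E2 final, 22 hr 37C/5% CO2; CellTiter-Fluor 30 min, fluorescence.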

[2] = qHTS assay to identify small molecule antagonists of the androgen receptor (AR) signaling pathway using the MDA cell line in the presence of 0.5 nM R1881 - cell viability counter screen (AID 1259242); note: nearly all actives have a fitted effect of over 45% in size
Procedure, shortened: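 Human breast carcinoma MDA-kb2 cells, cultured without CO2, receive compounds alongside 0.5 nM (final) R1881 agonist. After 16 hr at 37C, viability is taken as live-cell protease signal.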

[3] = molecular target: Androgen receptor (Homo sapiens) (UniProt P10275); test: qHTS assay to identify small molecule antagonists of the androgen receptor (AR) signaling pathway using the MDA cell line in the presence of 0.5 nM R1881 (AID 1259243); note: nearly all actives have a fitted effect of over 50% in size; note: potency is the fitted concentration of half-maximal effect
Sequence of Androgen receptor (Homo sapiens) (P10275 whole entry, looked up): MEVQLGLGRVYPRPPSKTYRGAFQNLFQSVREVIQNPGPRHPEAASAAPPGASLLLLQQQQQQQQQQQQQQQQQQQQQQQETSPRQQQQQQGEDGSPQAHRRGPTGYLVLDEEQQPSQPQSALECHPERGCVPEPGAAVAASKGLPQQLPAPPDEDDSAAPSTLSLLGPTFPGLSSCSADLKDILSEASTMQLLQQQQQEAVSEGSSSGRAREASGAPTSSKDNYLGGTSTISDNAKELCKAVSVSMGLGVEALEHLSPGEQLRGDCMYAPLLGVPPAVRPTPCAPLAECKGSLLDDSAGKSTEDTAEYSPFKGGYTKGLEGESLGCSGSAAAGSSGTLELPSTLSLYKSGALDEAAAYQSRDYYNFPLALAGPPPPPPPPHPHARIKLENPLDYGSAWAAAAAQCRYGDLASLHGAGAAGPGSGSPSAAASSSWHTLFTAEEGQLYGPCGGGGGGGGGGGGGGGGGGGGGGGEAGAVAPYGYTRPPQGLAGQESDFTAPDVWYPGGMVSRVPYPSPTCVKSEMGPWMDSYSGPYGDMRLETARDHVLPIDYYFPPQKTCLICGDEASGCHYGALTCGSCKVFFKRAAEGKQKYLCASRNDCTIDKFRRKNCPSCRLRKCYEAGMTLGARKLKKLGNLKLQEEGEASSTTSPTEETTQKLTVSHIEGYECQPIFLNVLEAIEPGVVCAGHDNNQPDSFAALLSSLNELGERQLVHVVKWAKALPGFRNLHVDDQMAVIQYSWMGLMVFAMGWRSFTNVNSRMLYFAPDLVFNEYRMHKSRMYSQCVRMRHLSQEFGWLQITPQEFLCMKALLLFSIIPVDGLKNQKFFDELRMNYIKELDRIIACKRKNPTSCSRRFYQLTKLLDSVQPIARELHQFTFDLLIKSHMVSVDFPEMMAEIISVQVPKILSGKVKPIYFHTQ
Procedure, shortened: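 Cells: MDA-kb2 (MMTV-luc). Stimulus: 0.5 nM R1881. Time: 16 hr, 37C, no CO2. Detection: ONE-Glo luminescence after 30 min at RT.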

[4] = molecular target: Estrogen receptor (Homo sapiens) (UniProt P03372); test: qHTS assay to identify small molecule antagonists of the estrogen receptor alpha (ER-alpha) signaling pathway using the BG1 cell line in the presence of 0.1 nM 17-beta-estradiol (AID 1259244); note: nearly all actives have a fitted effect of over 50% in size; note: potency is the fitted concentration of half-maximal effect
Sequence of Estrogen receptor (Homo sapiens) (P03372 whole entry, looked up): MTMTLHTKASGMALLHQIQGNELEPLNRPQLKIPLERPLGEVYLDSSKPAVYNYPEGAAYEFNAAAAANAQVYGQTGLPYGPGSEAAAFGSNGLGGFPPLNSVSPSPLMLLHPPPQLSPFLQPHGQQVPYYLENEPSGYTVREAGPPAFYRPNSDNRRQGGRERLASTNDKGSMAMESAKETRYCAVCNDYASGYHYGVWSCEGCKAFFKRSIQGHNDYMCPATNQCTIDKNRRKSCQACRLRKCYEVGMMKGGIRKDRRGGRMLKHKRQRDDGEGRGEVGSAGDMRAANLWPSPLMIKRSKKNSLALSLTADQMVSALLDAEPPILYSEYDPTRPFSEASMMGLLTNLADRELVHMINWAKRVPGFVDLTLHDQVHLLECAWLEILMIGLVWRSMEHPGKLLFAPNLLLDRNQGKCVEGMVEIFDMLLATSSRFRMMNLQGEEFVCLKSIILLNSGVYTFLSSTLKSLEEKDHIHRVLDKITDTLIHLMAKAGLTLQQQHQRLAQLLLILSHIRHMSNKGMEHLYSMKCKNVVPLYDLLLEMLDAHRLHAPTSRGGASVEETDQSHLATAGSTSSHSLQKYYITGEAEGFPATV
Procedure, shortened: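 Seeding of stripped-serum-adapted VM7Luc4E2 cells, 24 h attachment, compound transfer, then 0.1 nM final 17beta-estradiol; after 22 h incubation, ONE-Glo reagent and luminescence reading.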

[5] = qHTS assay to identify small molecule HDAC inhibitors (AID 1259364);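 note: wild-type HCT-116 cells with endogenous class I/II HDAC activity; top concentration of the series differs between compounds; nearly all actives have a fitted effect of over 45% in size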
Procedure, shortened: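 After a 2 hr compound incubation (37C, 5% CO2), HCT-116 cells seeded at 1,500/well the day before received HDAC-Glo reagent; signal read as luminescence after 30 min at room temperature.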

[6] = qHTS assay to identify small molecule HDAC inhibitors - cell viability counter screen (AID 1259365); note: series mostly up to about 92 µM; nearly all actives have a fitted effect of over 50% in size
Procedure, shortened: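 Luminescence from CellTiter-Glo, developed 30min at room temperature, reports viability of wild-type HCT-116 cells treated 2hr with compounds at 37 C and 5% CO2 after overnight plating.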

[7] = qHTS assay to identify small molecule agonists of the sonic hedgehog signaling (Shh) pathway - cell viability counter screen (AID 1259366); note: nearly all actives have a fitted effect of over 50% in size; note: potency is the fitted concentration of half-maximal effect
Procedure, shortened: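 Cytotoxicity counter screen run in the same wells as the Shh reporter assay. NIH/3T3 cells carrying a Gli1 response element–driven luciferase were treated with DMSO-dissolved compounds for 24hr, and live-cell protease activity was measured with CellTiter-Fluor.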

[8] = qHTS assay to identify small molecule antagonists of the sonic hedgehog signaling (Shh) pathway - cell viability counter screen (AID 1259367); note: nearly all actives have a fitted effect of over 55% in size; note: potency is the fitted concentration of half-maximal effect
Procedure, shortened: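 Conditioned medium drove Shh signaling in 3T3 Gli1-Luc cells exposed to compounds at 37C and 5% CO2. Viability was determined from CellTiter-Fluor fluorescence, with reagent incubated 1 hr after 23 hr of treatment.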

[9] = qHTS assay to identify small molecule agonists of the sonic hedgehog signaling (Shh) pathway (AID 1259368; calls by dose curve;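 note: NIH/3T3-derived 3T3Gli1-Luc cells carrying a stable Gli1-driven firefly luciferase reporter; series mostly up to about 92 µM; nearly all actives have a fitted effect of over 15% in size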)
Procedure, shortened: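 Stable NIH/3T3 Gli1-Luc reporter clone; 24 hr cpd exposure after a 4 hr settling period; luminescence endpoint.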

[10] = molecular target: Estrogen receptor beta (Homo sapiens) (UniProt Q92731); test: qHTS assay to identify small molecule agonists of the estrogen receptor beta (ER-beta) signaling pathway (AID 1259377; active = well fitted activation curve with a large enough effect in the signal ratio in the repeat runs, not every such curve was filed as active; the % refers to the signal ratio)
Sequence of Estrogen receptor beta (Homo sapiens) (Q92731 whole entry, looked up): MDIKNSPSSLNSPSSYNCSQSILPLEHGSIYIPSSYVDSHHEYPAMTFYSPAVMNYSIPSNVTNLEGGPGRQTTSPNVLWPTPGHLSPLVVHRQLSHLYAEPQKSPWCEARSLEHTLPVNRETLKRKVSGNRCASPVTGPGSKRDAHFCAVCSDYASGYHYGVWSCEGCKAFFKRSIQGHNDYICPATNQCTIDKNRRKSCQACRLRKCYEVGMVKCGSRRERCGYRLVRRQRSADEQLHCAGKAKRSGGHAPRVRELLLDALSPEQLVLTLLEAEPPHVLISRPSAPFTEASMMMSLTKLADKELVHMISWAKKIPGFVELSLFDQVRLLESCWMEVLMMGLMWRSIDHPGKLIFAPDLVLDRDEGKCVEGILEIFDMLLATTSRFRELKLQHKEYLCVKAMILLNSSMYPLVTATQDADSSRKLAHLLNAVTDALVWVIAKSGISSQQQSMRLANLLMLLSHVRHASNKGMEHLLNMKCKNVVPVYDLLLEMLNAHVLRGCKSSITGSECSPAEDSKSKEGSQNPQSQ
Procedure, shortened: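 HEK293T ER-beta-UAS-bla; 2% charcoal-stripped FBS; cells pre-incubated 6 hr, compound 16 hr, 37C/5% CO2; LiveBLAzer B/G FRET substrate 2 h RT; fluorescence intensity read.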

[11] = molecular target: Estrogen receptor beta (Homo sapiens) (UniProt Q92731); test: qHTS assay to identify small molecule antagonists of the estrogen receptor beta (ER-beta) signaling pathway (AID 1259378; active = well fitted inhibition curve with a large enough effect in the signal ratio in the repeat runs, not every such curve was filed as active; the % refers to the signal ratio)
Procedure, shortened: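 ER-beta-UAS-bla HEK293T (GripTite) cells in 2% charcoal-stripped FBS medium were preincubated 6 hr at 37C, dosed with compound, then stimulated with 1 nM E2 (final) for 16 hr; beta-lactamase reporter read by B/G FRET fluorescence after 2 hr substrate loading.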

[12] = qHTS assay to identify small molecule agonists of the androgen receptor (AR) signaling pathway in the presence of an antagonist - cell viability counter screen (AID 1259379); note: nearly all actives have a fitted effect of over 25% in size; note: potency is the fitted concentration of half-maximal effect
Procedure, shortened: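 Counter screen for cell viability run in parallel with the AR agonist-mode luciferase assay. MDA-kb2 cells were co-treated with nilutamide (3.0uM final) and compounds, then incubated 16 hr at 37C, and CellTiter-Fluor fluorescence was measured.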

[13] = qHTS assay to identify small molecule agonists of the estrogen receptor beta (ER-beta) signaling pathway - cell viability counter screen (AID 1259380); note: nearly all actives have a fitted effect of over 30% in size
Procedure, shortened: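 In this qHTS counter screen, HEK293T cells carrying an ER-beta/UAS beta-lactamase reporter, grown in 2% charcoal-stripped FBS, received compound for 16 hr; ATP-based CellTiter-Glo luminescence was then read after 30 min at room temperature.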

[14] = molecular target: Androgen receptor (Homo sapiens) (UniProt P10275); test: qHTS assay to identify small molecule agonists of the androgen receptor (AR) signaling pathway in the presence of an antagonist (AID 1259381; calls by dose curve; note: nearly all actives have a fitted effect of over 15% in size; note: potency is the fitted concentration of half-maximal effect)
Procedure, shortened: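 AR antagonist background: nilutamide 3.0uM final. Cell line: MDA-kb2, MMTV-driven luciferase, responsive to both AR and GR. Exposure 16hr, 37C, no CO2; ONE-Glo luminescence.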

[15] = qHTS assay to identify small molecule antagonists of the estrogen receptor beta (ER-beta) signaling pathway - cell viability counter screen (AID 1259382); note: series mostly up to about 92 µM; nearly all actives have a fitted effect of over 55% in size
Procedure, shortened: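 HEK293T ER-beta-UAS-bla, 2% charcoal-stripped FBS; compounds + 1nM E2 16 hr 37C; CellTiter-Glo luminescence, 30 min RT.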

[16] = molecular target: Estrogen receptor (Homo sapiens) (UniProt P03372); test: qHTS assay to identify small molecule agonists of the estrogen receptor alpha (ER-alpha) signaling pathway in the presence of an antagonist (AID 1259383; calls by dose curve; note: nearly all actives have a fitted effect of over 15% in size; note: potency is the fitted concentration of half-maximal effect; for activation: top concentration of the series differs between compounds)
Procedure, shortened: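 ER-alpha agonism measured under antagonist challenge: 10.0nM ICI-182,780 (final) plus compound, 15 concentrations, 22hr, VM7Luc4E2 ERE-luciferase cells. Read by luminescence.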

[17] = qHTS assay to identify small molecule agonists or antagonists of the thyroid stimulating hormone receptor (TSHR) signaling pathway - wild type cell line counter screen (AID 1259384; calls by dose curve)
Procedure, shortened: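 Wild-type HEK293 cells were plated 18 h at 37 C/5% CO2, pin-dosed with compound plus Ro20-1724 medium, held 30 min at room temperature, then given cAMP-d2 and anti-cAMP-cryptate; fluorescence was read after 1 h. Fifteen concentrations, triplicate.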

[18] = molecular target: Thyrotropin receptor (Homo sapiens) (UniProt P16473); test: qHTS assay to identify small molecule antagonists of the thyroid stimulating hormone receptor (TSHR) signaling pathway (AID 1259385; calls by dose curve; note: nearly all actives have a fitted effect of over 20% in size)
Sequence of Thyrotropin receptor (Homo sapiens) (P16473 whole entry, looked up): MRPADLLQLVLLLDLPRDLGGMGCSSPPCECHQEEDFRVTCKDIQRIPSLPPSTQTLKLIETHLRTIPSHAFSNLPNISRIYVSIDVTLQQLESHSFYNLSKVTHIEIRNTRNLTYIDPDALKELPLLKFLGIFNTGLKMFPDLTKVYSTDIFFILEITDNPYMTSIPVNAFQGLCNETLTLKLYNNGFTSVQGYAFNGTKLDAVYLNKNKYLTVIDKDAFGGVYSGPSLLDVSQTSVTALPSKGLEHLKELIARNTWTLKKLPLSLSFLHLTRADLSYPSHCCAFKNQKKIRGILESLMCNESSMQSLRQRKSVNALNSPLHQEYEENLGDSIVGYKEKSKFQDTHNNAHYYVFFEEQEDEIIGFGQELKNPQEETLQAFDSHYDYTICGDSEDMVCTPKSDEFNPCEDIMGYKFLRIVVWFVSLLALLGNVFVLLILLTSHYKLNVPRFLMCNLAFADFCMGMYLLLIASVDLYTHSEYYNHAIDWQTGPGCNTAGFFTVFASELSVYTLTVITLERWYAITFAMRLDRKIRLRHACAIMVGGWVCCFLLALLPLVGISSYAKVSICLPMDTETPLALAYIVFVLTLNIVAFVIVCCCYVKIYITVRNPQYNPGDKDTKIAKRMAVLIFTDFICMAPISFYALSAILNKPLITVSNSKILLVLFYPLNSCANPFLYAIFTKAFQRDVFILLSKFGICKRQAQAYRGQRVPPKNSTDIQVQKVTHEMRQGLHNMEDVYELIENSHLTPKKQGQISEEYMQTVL
Procedure, shortened: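 TSHR-HEK293 cells were plated and held 18 h at 37C/5% CO2, then given compound plus Ro20-1724 and stimulated with TSH at 1.5 ng/mL final. After 30 min at room temperature, cAMP was detected with cAMP-d2/anti-cAMP-cryptate (1 h) by fluorescence.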

[19] = qHTS assay to identify small molecule antagonists of the sonic hedgehog signaling (Shh) pathway (AID 1259369; calls by dose curve; note: nearly all actives have a fitted effect of over 45% in size; note: potency is the fitted concentration of half-maximal effect)
Procedure, shortened: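 Gli1 transcriptional reporter (firefly Luc) in NIH/3T3 background, conditioned-medium activated. 24hr exposure, luminescence endpoint.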

[20] = qHTS assay to identify small molecule phospholipidosis (PLD) inducers (AID 1259344; active = well fitted curve in the direction sought with a large enough effect; an effect the other way counts as inactive or inconclusive)
Procedure, shortened: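 After 4 h attachment on collagen I, HepG2 cells were dosed with compound alongside LipidTOX Red, kept 24 h at 37 C, fixed, and imaged for lamellar phospholipid pits.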

Measured: Potency

CC(Cc1ccccc1)NCCCCl (stereo not drawn)
not listed: [19] | [20]
inactive: all other assays above

COc1ccc(C=O)cc1O
not listed: [12] | [13] | [20]
inactive: all other assays above

CC(C)(N)Cc1ccccc1Cl
not listed: [9] | [10] | [13] | [19] | [20]
inactive: all other assays above

O=C/C=C/c1ccco1
not listed: [13] | [17] | [18] | [20]
inactive: all other assays above

CCOC1Oc2ccc(OS(C)(=O)=O)cc2C1(C)C (stereo not drawn)
active: [3] 60.6 µM | [4] 54 µM | [12] 68 µM
not listed: [19] | [20]
inactive: all other assays above

Nc1c(Cl)c(F)nc(OCC(=O)O)c1Cl
not listed: [13] | [19] | [20]
inactive: all other assays above

OP(O)c1ccccc1
not listed: [20]
inactive: all other assays above

C[C@H]1CCCC(=O)CCC/C=C/c2cc(O)cc(O)c2C(=O)O1
46.8 µM (active) and inactive: [12]
14.8 µM (active) and inactive: [19]
active: [3] 20.9 µM | [4] 23.4 µM and 25.2 µM | [7] 20.9 µM | [8] 23.4 µM
inactive: [1] | [2] | [5] | [6] | [13] | [14] | [15]

BrCc1ccc(Br)cc1
not listed: [10] | [11] | [12] | [20]
inactive: all other assays above

CCNc1nc(Cl)nc(NC(C)(C)C)n1
active: [19] 969 nM
not listed: [10] | [16] | [17] | [18] | [20]
inactive: all other assays above

CNC(=O)Oc1ccccc1C(C)C
not listed: [10] | [11] | [13] | [20]
inactive: all other assays above

CCN[C@@H](C)Cc1ccccc1
not listed: [12] | [13] | [19] | [20]
inactive: all other assays above

CCOP(=S)(OCC)SCCl
not listed: [8] | [10] | [11] | [12] | [13] | [19] | [20]
inactive: all other assays above

CC[C@@H](CO)NC(=O)[C@@H]1C=C2c3cccc4[nH]cc(c34)C[C@H]2N(C)C1
not listed: [20]
inactive: all other assays above

CNC(=O)NC(O)C(Cl)(Cl)Cl (stereo not drawn)
not listed: [8] | [19] | [20]
inactive: all other assays above

Cc1ccc(S(=O)(=O)N[C@@H](CCCCN)C(=O)CCl)cc1
not listed: [10] | [11] | [13]
inactive: all other assays above

CCc1ccc(C2CCNCC2)cc1
not listed: [8] | [9] | [19] | [20]
inactive: all other assays above

C[C@H](N)C(=O)c1ccccc1
not listed: [10] | [11] | [12] | [16] | [20]
inactive: all other assays above

COc1cccc([C@@]2(O)CCCC[C@@H]2CN(C)C)c1
not listed: [6] | [10] | [11] | [16]
inactive: all other assays above

CCN(CC)C1CCCCC1
not listed: [7] | [12] | [16] | [17] | [18] | [19] | [20]
inactive: all other assays above

CN(C)C(=O)Oc1cc(OC(=O)N(C)C)cc(C(O)CNC(C)(C)C)c1 (stereo not drawn)
not listed: [16]
inactive: all other assays above

[O-][Br+2]([O-])O
not listed: [10] | [11] | [12] | [19] | [20]
inactive: all other assays above

CCOC(=O)CC(SP(=S)(OC)OC)C(=O)OCC (stereo not drawn)
27.3 µM (active) and inactive: [14]
not listed: [10] | [11] | [13] | [16]
inactive: all other assays above

O=c1[nH]c2ccccc2n1C1CCNCC1
not listed: [10] | [11] | [13] | [20]
inactive: all other assays above

CCC(CC)(CNC(=O)CCCO)c1cccc(OC)c1
not listed: [8] | [12] | [13] | [16] | [20]
inactive: all other assays above

COP(=O)(O)OC
not listed: [10] | [11] | [13] | [20]
inactive: all other assays above

CCCOC(=O)c1cncn1C(C)c1ccccc1 (stereo not drawn)
not listed: [8] | [12] | [20]
inactive: all other assays above

CCC1(c2ccccc2)CCC(=O)NC1=O (stereo not drawn)
not listed: [9] | [13] | [20]
inactive: all other assays above

CCSC(=O)Cl
not listed: [9] | [10] | [13] | [19] | [20]
inactive: all other assays above

COC(=O)c1ccc(CBr)cc1
active: [16] 12.3 µM
not listed: [5] | [9] | [12] | [19] | [20]
inactive: all other assays above

O=C(Cl)/C=C/C(=O)Cl
not listed: [7] | [11] | [17] | [18] | [20]
inactive: all other assays above

Clc1ccc(C(Cl)(Cl)Cl)cn1
not listed: [8] | [10] | [11] | [13] | [20]
inactive: all other assays above
